In ChEMBL document CHEMBL3988442, “University of Dundee, Small-Polar-MMV Screening Library” (2021):
About 13,000 (27%) of roughly 48,000 compounds showed an effect of 50% or more. This is one part of the list.

system: Wolbachia pipientis; assay: Anti-Wolbachia Cell-Based Screen; type: functional; parameters: scale not given: in the data most compounds retested in dose-response had high values; details: 5 µM

SMILES | Percent Effect
Cc1cc(C)nc(N2CCC(c3ccnc(N(C)C)n3)CC2)n1 | 86.89%
O=C(Cn1nnn(-c2cccs2)c1=O)N(CC1CCOC1)C1CC1 (centres undefined) | -6.322%
Cc1cc(C(=O)N2CCCC(N3CCCCCC3)C2)nn1C(C)(C)C (centres undefined) | -14.1%
CCc1ncnc2c1CCN(Cc1ccc(OC)cc1)CC2.O=C(O)C(F)(F)F | -14.19%
COCC(=O)NCCc1ccc(Cl)s1 | -5.141%
NC(=O)CN1CCC(NC(=O)Nc2nccs2)CC1 | 9.96%
NC(=O)C1CCN(C(=O)c2cc(Br)ccc2-n2cnnn2)CC1 | 120.4%
CN1CCCN(c2nccc(-c3cc(C(=O)O)ccn3)n2)CC1 | -0.2127%
c1ccc(-c2cc(CN3CCCC(Cn4cncn4)C3)on2)cc1 (centres undefined) | 156.9%
CC(Cn1cccn1)NC(=O)NCc1ccccn1 (centres undefined) | -2.779%
CN(Cc1ccc2c(c1)OCO2)Cc1cscn1 | 9.115%
COc1ccnc(NCC2CN(C3CC3)CCO2)n1 (centres undefined) | 0.4171%
CC(NC(=O)NC1CCN(Cc2ccccn2)CC1)c1ccco1 (centres undefined) | 5.238%
CCc1nnc2n1CCN(C(=O)c1ccc(C(F)(F)F)nc1C)C2 | 5.32%
O=C1N(CC2CC2)C(c2c[nH]nc2-c2cccnc2)NC12CCCC2 (centres undefined) | 1.582%
COC(=O)C(CCSC)NC(=O)Cc1c(C)nn(-c2ccccc2)c1C (centres undefined) | -1.135%
Cc1n[nH]c(C)c1CCc1nc(C2CC2)n[nH]1 | -13.82%
O=C(NC[C@H]1CCCC[C@H]1O)c1cccc2[nH]c(-c3cccs3)nc12 | 118.3%
O=C(c1ccc(F)c(F)c1)N1CCCC(Nc2ccc(F)cc2)C1 (centres undefined) | -4.983%
Cc1csc(NC(=O)c2cccnc2N2CCOCC2)n1 | -18.32%
FC1(F)CCN(Cc2cccnc2)CC12CCN(c1ccccc1)C2.O=C(O)C(F)(F)F.O=C(O)C(F)(F)F.O=C(O)C(F)(F)F (centres undefined) | 93.27%
Cc1cc(C)n(CCCN(C)C(=O)[C@H]2CCCO2)n1 | -6.91%
CCCc1nc(CN2CCCC(Cn3cncn3)C2)no1 (centres undefined) | 15.71%
CN(Cc1ccno1)c1nc(C2CCCC2)nc2c1cnn2C | 93.91%
Fc1ccc(CN2C[C@@H]3OCCN(CCN4CCCC4)[C@@H]3C2)cc1.O=C(O)C(F)(F)F.O=C(O)C(F)(F)F.O=C(O)C(F)(F)F | -5.638%
COC(=O)c1cccc(CNC(=O)c2cc(C(C)C)n(C)n2)c1 | -2.718%

SMILES | Percent Effect
CN(CCCOc1ccccc1)C(=O)CN1CCc2cncnc2C1 | 0.7453%
CN(Cc1nccn1C)c1ccc(-c2nccn2C)nn1 | -5.677%
COc1ccc(NC(=O)c2ccco2)c(N2CCN(C(C)=O)CC2)n1 | -1.999%
Cc1cnn(CC2CCCN2C(=O)c2c(F)cccc2Cl)c1 (centres undefined) | 118.3%
Cc1csc(NC(=O)C2CCN(Cc3cccc4c3OCCO4)CC2)n1 | 93.8%
O=S(=O)(c1ccccc1)N1CCCN(CCCn2ccnc2)CC1 | 1.416%
CN(C)C(CNC(=O)NCc1cc[nH]n1)c1ccco1 (centres undefined) | -4.793%
CN(C)c1ccc(CC2CCCN(c3cnccn3)C2)nn1 (centres undefined) | 93.08%
CC(C)C(=O)N1CC[C@@H]2[C@H](CC1)N(Cc1cccnc1)CCS2(=O)=O.O=C(O)C(F)(F)F.O=C(O)C(F)(F)F | 86.93%
CCC[C@H]1CN(Cc2cncn2C)C[C@@H]1NC(=O)C1(COC)CCC1 | -8.158%
CC(C)N(CC1CCCN(Cc2ccon2)C1)C(=O)OC(C)(C)C (centres undefined) | -0.3893%
NC(=O)C1CN(c2ncnc3c2Cc2ccccc2OC3)CCO1 (centres undefined) | -2.361%
Cc1nc(CN[C@H]2CCCN(C(=O)OC(C)(C)C)C2)cs1 | 1.8%
Cc1cccc(S(=O)(=O)N2C[C@@H]3C[C@@H](c4nnc(C)[nH]4)O[C@@H]3C2)c1 | 102.4%
CC(C)Sc1ncccc1C(=O)NCc1ccc(O)cc1 | 102.9%
O=C(CCCOCc1ccccc1)N1CCCC1c1ccccn1 (centres undefined) | -5.136%
COc1cccc(N2CCN(CC[C@H](O)c3ccccc3)CC2=O)c1 | -29.06%
COCCc1ncc(CN2C[C@@H](C(=O)O)[C@H](C(C)C)C2)cn1 | -10.49%
Cc1ccc(N2CC3(CCN(C(=O)c4ccoc4)C3)C2)nn1 | 11.71%
CCC(C)(C)NC(=O)Nc1nnc(-c2ccccn2)s1 | -10.26%
O=C(c1cc(-c2ccc(O)cc2)n[nH]1)N1CCCC1c1cccnc1 (centres undefined) | -9.956%
Cc1noc(C)c1NC(=O)Cn1cc(Br)ccc1=O | -4.213%
CC(NC(=O)COc1ccccc1C(=O)O)c1ccc(F)cc1 (centres undefined) | -21.32%
O=C(NCC1CC1)[C@@H]1CC[C@@H]2[C@@H](CCN2CCOCc2ccccc2)O1 | -46.75%
Cc1cc(C)c2c(c1)C(NC(=O)CSCc1ccncc1)CCO2 (centres undefined) | 0.01106%
CSc1nc2cc(C)n(CC(=O)N3CCCC3)c2c(=O)n1CC(C)C | 4.703%

SMILES | Percent Effect
Cc1cc(S(=O)(=O)NCC(C)(C)N)c(F)cc1F.Cl | 106.9%
CN(C)C(CNC(=O)c1nc(N2CCOCC2)ncc1Cl)c1ccco1 (centres undefined) | -7.125%
COc1cc(N2CCCC(c3ncc[nH]3)C2)ncn1 (centres undefined) | -14.93%
CC(C)CN1CC2(CCN(C(=O)C3CNC(=O)N3)CC2)CC1=O (centres undefined) | -19.59%
NC(=O)C1CCN(C(=O)NCCOc2ccc3c(c2)OCO3)C1 (centres undefined) | 88.72%
O=C(c1ccc(Cl)o1)N1CCCC(c2cc(C(F)(F)F)[nH]n2)C1 (centres undefined) | -0.4503%
CC(C)[C@H]1CN(Cc2ccccn2)C[C@@H]1NS(=O)(=O)C1CC1 | -5.384%
CN1CCOC(C(=O)N2CCC3(CCCC3)CC2)C1 (centres undefined) | -33.61%
Cc1cc(CNc2cncc(C(=O)N(C)C)n2)c2[nH]c(C)c(C)c2c1 | 5.027%
CCOCCS(=O)(=O)N(CC)Cc1ccc(Cl)s1 | -4.367%
Cc1nc(N2CCOCC2)nc2c1CCN(Cc1nccn1C)CC2.O=C(O)C(F)(F)F | 110.5%
Cc1cc(C(=O)N2C[C@@H]3[C@@H](C2)OCC(=O)N3CC2CC2)no1 | 15.73%
C[C@@H]1CN2C[C@H](O)CC2CN1Cc1ccc2nccnc2c1 (some centres undefined) | 113.8%
Cc1ccc(-c2nc(CN(C)C3CCS(=O)(=O)C3)cs2)o1 (centres undefined) | -14.87%
Cc1cc(CN2CCCC(C)(CO)C2)ccc1F (centres undefined) | -2.653%
Cc1nccn1C1CCCN(C(=O)c2ccc3c(c2)nc(C)n3C)C1 (centres undefined) | 109.3%
CCS(=O)(=O)N1CCN(c2cc(-n3cnc(C)c3C)nc(C)n2)CC1 | 9.656%
Cc1nn(C)cc1S(=O)(=O)NCC(c1ccccc1)N1CCCCCC1.Cl (centres undefined) | 112.3%
CCOCC(=O)N1C[C@@H]2COC[C@]2(c2nc(C)no2)C1 | 107.1%
Cc1c(C(=O)N2CC(O)C2)nnn1-c1cccc2cnccc12 | -2.34%
O=C(O)C(F)(F)F.O=C(O)C(F)(F)F.O=C(c1ccnnc1)N1CCN(Cc2cccnc2)c2ncccc2C1 | 97.06%
O=C(c1ccccn1)N1CCCC(c2cc(C(F)F)n3ncnc3n2)C1 (centres undefined) | 111.1%
CCCc1n[nH]c(C2CN(CCNC3CCCCC3)CCO2)n1 (centres undefined) | 8.814%
COc1cccc(-c2cccc(N3CCC(N[C@@H]4CCOC4)CC3)c2)c1 | 68.86%
CCc1cc(N2CCN(c3cnccn3)CC2)n2nc(C)c(C)c2n1 | 6.49%
Cc1cccc(-c2nc(CN3CCn4c(nnc4C4CC4)C3)no2)c1 | 0.9786%

SMILES | Percent Effect
CCCC(=O)N(C)Cc1cccc(OC(C)C)c1 | 0.3075%
C=Cc1ccc(CSc2nc3c(c(=O)[nH]2)CN(CCC)CC3)cc1 | -6.559%
CCOC1CC2(CCN(Cc3nccn3C)CC2)C1.O=C(O)C(F)(F)F | 2.92%
COCCN1CCO[C@@H]2CN(C(=O)Cc3cccc(F)c3)CC[C@@H]2C1.O=C(O)C(F)(F)F | 6.529%
Cc1nc(NC(=O)OC(C)(C)C)sc1C#N | 16.95%
N#Cc1ccccc1CN1CCC(c2nccn2CC2CCC2)CC1 | 43.99%
O=C(c1cnccn1)N1CCN(Cc2cccnc2)c2ncccc2C1 | 97.13%
Cc1cnccc1NCCn1ccnc1C1CCCCC1 | 3.788%
O=C(CC1CC1)N1Cc2nccn2CC(Cn2ncccc2=O)C1 (centres undefined) | 90.4%
COc1ccc(C)cc1S(=O)(=O)NCCC(O)c1ccccc1 (centres undefined) | -7.148%
CN1CCC2(COCCN(Cc3ccc4c(c3)OCO4)C2)C1.O=C(O)C(F)(F)F.O=C(O)C(F)(F)F (centres undefined) | -6.126%
CC(=O)N[C@H]1CN(CC(=O)NCc2ccccc2C)C[C@@H]1C(C)C | -0.9175%
O=C(C1CCC2(CCN(c3nncs3)CC2)CO1)N1CCCC1.O=C(O)C(F)(F)F (centres undefined) | -6.023%
CC(C)CC(NS(C)(=O)=O)C(=O)N(C)Cc1nnc2n1CCC2 (centres undefined) | -5.124%
CN(C)c1cc(C(=O)N2CCCCC2Cn2cccn2)ccn1 (centres undefined) | 105%
COc1cccc(C2CCCN2C(=O)c2ccc(=O)n(C)c2)c1 (centres undefined) | 0.747%
Cc1ccc(C(=O)N2CC(C(N)=O)O[C@H](C)C2)c(F)c1 (some centres undefined) | -9.152%
COc1ncccc1C(=O)N1CCn2c(COCC3CC3)cnc2C1C (centres undefined) | -2.491%
COc1ccccc1CNCCc1cccc(C(N)=O)c1 | -10.3%
CNC(=O)[C@H]1CC[C@@H]2[C@@H](CCN2C(=O)N(C)C)O1 | -9.576%
Cc1cc(N2CCCCC2Cn2nc(C)cc2C)n2ncnc2n1 (centres undefined) | -7.962%
COCCCN1CC2(CCCCN2C(C)=O)CC1=O (centres undefined) | 3.783%
Cc1nsc(N2CCCN(C(=O)c3ccc4[nH]ccc4c3)CC2)n1 | -10.99%
Cc1ccc(S(C)(=O)=O)cc1C(=O)NS(C)(=O)=O | -9.422%
O=C(CN1CCCc2cc(F)cc(F)c21)Nc1ccc(Br)cn1 | -2.039%
CN(C)Cc1ccnc(NS(=O)(=O)CCc2ccccc2)c1 | -12.88%
